Assay results reported in PubChem BioAssay AID2653 (National Center for Advancing Translational Sciences (NCATS), 2010).
Inconclusive results are not listed. Activity calls are given as the source filed them. The call rests on the fitted dose curve; in most records, active means well fitted curve in the direction sought with a large enough effect; inconclusive means small, poorly fitted or top-dose-only effect, or another doubt; inactive means no such curve, though single readings can be large or run the other way.

test: Secondary Assay for Activators of Human Pyruvate Kinase M2 isoform - Cell Titer Glo Cytotoxicity for Probe SAR; settings: HeLa viability, CellTiter-Glo ATP luminescence, 24 h; series mostly up to 58.2 µM
How it was run: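 Cytotoxicity read as ATP content (CellTiter-Glo luminescence) in HeLa cells after 24 h compound exposure at 37 C, following 24 h pre-plating at 500 cells/well; doxorubicin as control.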

Row | Structure (SMILES) | outcome
1 | Nc1cccc(S(=O)(=O)N2CCCN(S(=O)(=O)c3ccc4c(c3)OCCO4)CC2)c1 | inactive
2 | O=C1c2ccccc2C(=O)N1c1cccnc1 | inactive
3 | O=C1c2ccccc2C(=O)N1c1cccc2cnccc12 | inactive
4 | Cc1ccc(NS(=O)(=O)c2cc3c(cc2-c2cn[nH]c2)NC(=O)CO3)cc1C | inactive
5 | O=C1CCc2cc(Cl)c(S(=O)(=O)Nc3ccc(Cl)c(Cl)c3)cc2N1 | inactive
6 | N#Cc1ccc(NS(=O)(=O)c2ccc3c(c2)CCC(=O)N3)cc1 | inactive
7 | O=C1CCc2cc(S(=O)(=O)Nc3ccc(-c4ccccc4)cc3)ccc2N1 | inactive
8 | O=C1CCc2cc(S(=O)(=O)Nc3ccccc3-c3ccccc3)ccc2N1 | inactive
9 | Cc1ccc2nc(-c3ccc(C)o3)c(NC3CCCC3)n2c1 | inactive
10 | O=C1CCc2cc(S(=O)(=O)Nc3ccc4c(c3)OCCO4)ccc2N1 | inactive
11 | Cc1ccc(NS(=O)(=O)c2cc3c(cc2Cl)CCC(=O)N3)cc1Cl | inactive
12 | Cc1ccc(-c2nc3ccc(Cl)cn3c2Nc2ccccc2)o1 | inactive
13 | O=C1CCc2cc(S(=O)(=O)Nc3ccccc3Cl)ccc2N1 | inactive
14 | Cc1cccc(NS(=O)(=O)c2ccc3c(c2)CCC(=O)N3)c1 | inactive
15 | O=C1CCc2cc(S(=O)(=O)Nc3cccc(Br)c3)ccc2N1 | inactive
16 | Cc1ccc(NS(=O)(=O)c2cc3c(cc2-c2ccco2)NC(=O)CO3)cc1C | inactive

Row | Structure (SMILES) | outcome
17 | CCCCN1C(=O)c2ccccc2C1=O | inactive
18 | O=C1CCc2cc(S(=O)(=O)Nc3ccc(Cl)c(Cl)c3)ccc2N1 | inactive
19 | Cc1ccc(NS(=O)(=O)c2cc3c(cc2C)NC(=O)CO3)cc1C | inactive
20 | O=C1CCc2cc(S(=O)(=O)Nc3ccc4ccccc4c3)ccc2N1 | inactive
21 | O=C1CCc2cc(S(=O)(=O)Nc3cccnc3)ccc2N1 | inactive
22 | CC(=O)N1CCc2cc(S(=O)(=O)Nc3ccc(C)c(C)c3)ccc21 | inactive
23 | O=C1CCc2cc([S+](=O)([O-])NC3CCOCC3)ccc2N1 | inactive
24 | Cc1ccc(NS(=O)(=O)c2ccc3c(c2)CCC(=O)N3)cc1Cl | inactive
25 | CNc1cc2c(cc1S(=O)(=O)Nc1ccc(C)c(C)c1)CCC(=O)N2 | inactive
26 | Cc1cc(N2C(=O)c3ccccc3C2=O)n[nH]1 | inactive
27 | Cc1ccc(NS(=O)(=O)c2ccc3c(c2)CCO3)cc1C | inactive
28 | Cc1ccc(NS(=O)(=O)c2ccc3c(c2)CC(=O)N3)cc1C | inactive
29 | Cc1ccc(-c2nc3cnccn3c2Nc2ccc(C(C)C)cc2)o1 | inactive
30 | Cc1ccc(NS(=O)(=O)c2ccc3c(c2)n(C)c(=O)n3C)cc1C | inactive
31 | Cc1ccc(NS(=O)(=O)c2cccc(F)c2)cc1C | inactive
32 | COc1cccc(OC2=NS(=O)(=O)c3ccccc32)c1 | inactive
